From PubChem BioAssay AID1021 (Emory University Molecular Libraries Screening Center, 2008)
“And” between values parts separate entries of the source, which are not always exact repeats. Identical values can stand only once. The campaign covered roughly 220,000 compounds. About 2,100 (0.95%) were called active.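 How the source made its calls: active means compounds that cut the binding signal by more than half at the single screening dose; inactive means the rest.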 The sample as a whole holds a higher share of actives than the screen did. Some structures have more than one record in an assay (separate samples or runs), and their calls can disagree.

Biological target: Induced myeloid leukemia cell differentiation protein Mcl-1 (Homo sapiens) (UniProt Q07820)
Assay: disruptors of Mcl-1 and Bid BH3 peptide – biochemical, TR-FRET, 1536-well, primary screen (AID 1021);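 further: His-tagged Mcl-1 with europium anti-His antibody binding Bid BH3 peptide; 0% = Mcl-1 plus peptide wells and 100% = peptide-only wells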
Settings: TR-FRET Mcl-1/Bid-Dy647 peptide binding, at 21.7 µM, stronger effect = higher value

Chain of Induced myeloid leukemia cell differentiation protein Mcl-1 (Homo sapiens) (Q07820 whole entry, looked up): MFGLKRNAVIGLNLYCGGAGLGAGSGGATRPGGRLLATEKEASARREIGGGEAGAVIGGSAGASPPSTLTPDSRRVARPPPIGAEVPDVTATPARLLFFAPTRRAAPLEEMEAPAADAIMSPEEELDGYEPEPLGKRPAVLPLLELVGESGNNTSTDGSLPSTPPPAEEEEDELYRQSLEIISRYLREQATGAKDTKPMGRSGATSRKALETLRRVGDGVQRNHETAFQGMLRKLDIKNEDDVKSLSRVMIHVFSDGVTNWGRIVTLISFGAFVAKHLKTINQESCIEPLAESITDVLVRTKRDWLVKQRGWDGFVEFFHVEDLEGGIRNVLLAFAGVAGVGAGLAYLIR

Row | Compound | inhibition
1 | O=C1[C@@H]2C(c3cccnc3)=NO[C@@H]2C(=O)N1c1ccc(Cl)cc1Cl | -19.8% (inactive)
2 | CCn1c(SCC(=O)NCc2ccco2)nnc1-c1ccc(N)cc1 | 75.2% (active)
3 | CS(=O)(=O)N(CC(=O)NC1CCCC1)Cc1ccc(F)cc1 | -0.58% (inactive)
4 | CC(=O)c1ccc(NC(=O)C(C)NCc2ccc(Cl)cc2)cc1 (stereo unspecified) | 3.24% (inactive)
5 | COc1cccc(NC(=O)C2c3cc(OC)c(OC)cc3C(=O)N(C)C2c2cccnc2)c1 (stereo unspecified) | 84.2% (active)
6 | O=C(CN1CCN(c2ccc(O)cc2)CC1)Nc1cc(S(=O)(=O)N2CCOCC2)ccc1Cl | -49.6% (inactive)
7 | O=C(CN1CCOCC1)N/N=C/c1ccc(-c2ccc(Br)cc2)o1 | -11.9% (inactive)
8 | Cc1ccccc1CN(c1ccc(C(=O)NCC2CCCO2)cc1)S(C)(=O)=O (stereo unspecified) | -0.03% (inactive)
9 | CC1(C)CC(=O)C=C(Nc2ccccc2)C1 | -54% (inactive)
10 | CN(NC(=O)C1CC(=O)N(c2ccccc2)C1)C1=NS(=O)(=O)c2ccccc21 (stereo unspecified) | -8.25% (inactive)
11 | O=C(O)CC1S/C(=N\N=C/c2ccccc2O)N(c2ccc(O)cc2)C1=O (stereo unspecified) | -24.9% (inactive)
12 | CCNCCC(=O)N1c2ccccc2Sc2ccc(NC(=O)OCC)cc21 | -12.2% (inactive)
13 | CCOC(=O)/C(C#N)=C/c1cn(CCC(=O)O)nc1-c1ccc(Br)cc1 | 39.2% (inactive)
14 | O=C(O)c1ccc(NS(=O)(=O)c2cccc3nsnc23)cc1 | 101% (active)
15 | CCCCCCCCCCCCC(NC(C)=O)(C(=O)OCC)C(=O)OCC | 1.76% (inactive)
16 | CCC(=O)Nc1cccc(C2=NOC3(C2)C[C@@H](C(N)=O)N(C(=O)c2cc([N+](=O)[O-])cc([N+](=O)[O-])c2C)C3)c1 (stereo partly specified) | -35.2% (inactive)
17 | O=C(N/N=C/c1ccc([N+](=O)[O-])o1)c1cccc(S(=O)(=O)N2CCOCC2)c1 | -61.1% (inactive)
18 | O=C(NCc1ccco1)c1nn2cccnc2c1Cl | -10.8% (inactive)
19 | CS(=O)(=O)c1ccc2nc(NC(=O)c3ccc(N4CCCC4=O)cc3)sc2c1 | -53.4% (inactive)
20 | O=c1cc(C(F)(F)F)[nH]c(=O)n1C1CCCCC1 | -10.9% (inactive)
21 | O=S(=O)(c1cccc(-c2nnc(SC(F)F)n2-c2ccccc2)c1)N1CCCCC1 | 91.8% (active)
22 | Nc1nnc(SCC(=O)NC2CCCc3ccccc32)s1 (stereo unspecified) | -21.1% (inactive)
23 | COc1cccc(OC)c1CN(C)C(=O)c1cnccc1C(F)(F)F | -18.2% (inactive)
24 | COc1ccc(CCN(C)C(=O)C2CCCN(Cc3ccc(OC)c(OC)c3)C2)cc1OC (stereo unspecified) | -22.7% (inactive) and 54.1% (active)

Row | Compound | inhibition
25 | CCCCCOc1ccc(CSC2=NCCN2)cc1[N+](=O)[O-] | -26.2% (inactive)
26 | Clc1ccccc1CSc1nnc(-c2ccco2)c(-c2ccco2)n1 | 99.3% (active)
27 | CC(=O)Nc1ccc(N2C(=O)C3C4CC(=O)C(c5ccccc54)C3C2=O)cc1 (stereo unspecified) | -11.5% (inactive)
28 | Cc1ccc(NC(=S)N2CCN(c3ncccn3)CC2)cc1C | 92.2% (active)
29 | O=C(O)CCc1cccnc1 | -29.9% (inactive)
30 | Cn1c(=O)n(C)c2cc(C(=O)Nc3ccc4c(c3)OCO4)ccc21 | -32.5% (inactive)
31 | Cc1ccc(-c2nc(SCC(=O)Nc3ccccc3OC(F)F)c3c(C)c(C(=O)O)sc3n2)cc1 | 79.3% (active)
32 | CCS(=O)(=O)c1ccc(C(=O)NC)c(Cl)c1Cl | -26.1% (inactive)
33 | COc1ccccc1NC(=O)CSc1nc2sc(C)c(C)c2c(=O)n1Cc1ccco1 | -24.2% (inactive)
34 | Cc1nc2nc[nH]n2c(=O)c1C/C=C/c1ccccc1 | -22.4% (inactive)
35 | O=c1[nH]c2cccnc2n1-c1ccc([N+](=O)[O-])cc1 | -13.5% (inactive)
36 | COC(=O)c1c(NC(=O)c2c(Cl)cnn2C)sc(C)c1C | -24% (inactive)
37 | O=C(NCc1ccc2c(c1)OCO2)c1sccc1Br | -8.46% (inactive)
38 | CC(Sc1nc2cc(Cl)ccc2s1)C(=O)Nc1ccc2c(c1)OCO2 (stereo unspecified) | -1.87% (inactive)
39 | COc1ccc2c(c1)C(C)=CC(C)(C)N2C(=O)CNCc1ccc2c(c1)OCO2 | 62% (active)
40 | CC1=CC2=NC(=O)CC(C)(C(=O)N(CC(=O)NC(C)(C)C)Cc3ccccc3)N2C=C1 (stereo unspecified) | -15.8% (inactive)
41 | Nc1nnnn1CC(=O)N/N=C/c1ccc(-c2cccc(Cl)c2)o1 | -8.79% (inactive)
42 | O=C(Oc1cccnc1)c1cc2ccccc2oc1=O | 19.8% (inactive)
43 | Cc1[nH]c2ccccc2c1/C=N\NC(=O)Cn1nnc(-c2ccccc2)n1 | 65.2% (active)
44 | N#Cc1c(NCCO)ccc([N+](=O)[O-])c1NCCO | -25.7% (inactive)
45 | COc1ccccc1C1C(C#N)=C(N)Oc2c1c(-c1ccccc1)nn2-c1ccccc1 (stereo unspecified) | 97.3% (active)
46 | CC(=O)Oc1cccc(N2C(=O)C3CC=C(Cl)CC3C2=O)c1 (stereo unspecified) | -19.4% (inactive)
47 | Cc1ccc2[nH]c3c(=O)n(Cc4ccccn4)cnc3c2c1 | 14.7% (inactive)
48 | COc1cccc(/C=N\NC(=O)C2=NNC(=O)C2C)c1O (stereo unspecified) | -128% (inactive)

Row | Compound | inhibition
49 | COc1ccc(C(=O)NCC(=O)N/N=C/c2ccc([N+](=O)[O-])o2)cc1OC | -51.1% (inactive)
50 | CCN(CC)S(=O)(=O)c1ccc(N2CCCC2)c(NS(=O)(=O)c2cccs2)c1 | -28.4% (inactive)
51 | O=C(CN1CCCC1)N1CCN(c2ccccc2)CC1 | -53.9% (inactive)
52 | O=C(CSc1nc2ccccc2o1)N/N=C/c1ccccc1C(=O)O | -19.1% (inactive)
53 | O=C(NNc1ccccc1Cl)C(O)(c1cccc(C(F)(F)F)c1)c1cccc(C(F)(F)F)c1 | 3.27% (inactive)
54 | COC(=O)[C@H](CC(C)C)NC(=O)N1CCCCC1C (stereo partly specified) | -3.65% (inactive)
55 | Cc1ccc(C)c(SCc2nc3sc(C(=O)O)c(C)c3c(=O)[nH]2)c1 | -24.1% (inactive)
56 | COc1ccc(Cl)cc1C(=O)NCc1cn(C)nc1C | -17.2% (inactive)
57 | CC(=O)c1nnn(-c2ccc(Cl)cc2C#N)c1C | 1.84% (inactive)
58 | O=C(O)/C=C/c1cn(Cc2ccccc2)nc1-c1cccs1 | -0.35% (inactive)
59 | COc1cc(C(=S)N2CCOCC2)ccc1O | -30.2% (inactive)
60 | CN(Cc1ccccn1)Cc1nc(-c2ccc(Cl)cc2)no1 | 3.34% (inactive)
61 | O=[N+]([O-])c1cccc(-c2nnc3c4ccccc4c4ccccc4n23)c1 | 52.9% (active)
62 | O=[N+]([O-])c1ccc(N2CCSCC2)cc1O | -15.7% (inactive)
63 | CCOC(=O)c1c(NC(=S)NC(=O)c2ccco2)sc2c1CCCC2 | 61.4% (active)
64 | Cc1ccc(N2CCN(/N=C/c3cccs3)CC2)cc1 | -7.6% (inactive)
65 | O=[N+]([O-])c1cc(Br)c(O)c(/C=N/Nc2nc3ccccc3s2)c1 | 85.8% (active)
66 | CCn1c(COc2ccccc2)nnc1SCC(=O)NCc1ccco1 | -25.4% (inactive)
67 | COc1ccc(-n2c(C)nc3c(cnn3-c3ccccc3)c2=O)cc1 | -3.33% (inactive)
68 | Cc1nn(-c2ccccc2)c2c1C(c1ccc(F)cc1)C(C#N)=C(N)O2 (stereo unspecified) | -9.94% (inactive)
69 | COc1ccc(C2c3c(C)nn(-c4ccccc4)c3NC(=O)N2c2ccccc2)cc1 (stereo unspecified) | 76.8% (active)
70 | Cc1ccccc1CCN(CC(=O)NC1CCCCC1)C(=O)c1csnn1 | -16.2% (inactive)
71 | Cc1nn(Cc2ccccc2)c2c1C(c1ccccc1)C(C#N)=C(N)O2 (stereo unspecified) | -17.5% (inactive)
72 | Cc1ccc(S(=O)(=O)c2ccc(Cl)cc2)cc1S(=O)(=O)NC(C(=O)O)C(C)C (stereo unspecified) | 4.83% (inactive)

Row | Compound | inhibition
73 | Cc1ccc(S(=O)(=O)/N=S(\C)C(C)C)cc1 (stereo unspecified) | 89.4% (active)
74 | N#Cc1cccc(NC(=O)COC(=O)c2ccccc2C(=O)c2ccc(Cl)c([N+](=O)[O-])c2)c1 | -7.05% (inactive)
75 | Cc1ccc(COc2ccc(C(=O)NN)cc2)cc1 | 67.1% (active)
76 | O=C(O)CSCC(=O)Nc1cccc(C(F)(F)F)c1 | -0.04% (inactive)
77 | CCC(=O)/C=C1\Sc2ccccc2N1CC | -12.9% (inactive)
78 | Cc1ccc(-c2cc(C(=O)NN)n[nH]2)o1 | -33.4% (inactive)
79 | COC(=O)NNC1=CC(=O)CC(C)(C)C1 | -13.6% (inactive)
80 | CC1COc2ccccc2N1C(=O)c1cccnc1Cl (stereo unspecified) | -17.1% (inactive)
81 | COc1ccc(OC)c(C2N(c3ccccn3)C(=O)C3CCCN32)c1 (stereo unspecified) | 51.8% (active)
82 | CN1C2CCC1/C(=C\c1ccccc1Cl)C(=O)/C2=C\c1ccccc1Cl | 7.72% (inactive)
83 | Cc1cc(=O)oc2c(C(=O)c3ccccc3)c(OCC(N)=O)ccc12 | -15.3% (inactive)
84 | O=C(Cn1c[n+](CC(=O)c2ccc([N+](=O)[O-])cc2)cn1)c1ccc([N+](=O)[O-])cc1 | -21.7% (inactive) and -16.6% (inactive)
85 | COc1cc(OC)cc(C(=O)Nc2ccc(S(=O)(=O)Nc3cc(C)on3)cc2)c1 | -2.64% (inactive)
86 | O=[N+]([O-])c1cc(Cl)cc(/C=N/NC(=S)Nc2cc(S(=O)(=O)N3CCOCC3)ccc2Cl)c1O | 91.1% (active)
87 | O=C(Nc1ccc2c(c1)OCO2)c1ccc(N2C(=O)c3ccccc3C2=O)cc1 | 56.4% (active)
88 | COc1ccc2c(c1)C(C)=CC(C)(C)N2C(=O)Nc1ccccc1 | -36.6% (inactive)
89 | Cc1cccn2c(CNCC(C)Oc3cccnc3)c(C(=O)N3CCOCC3)nc12 (stereo unspecified) | -13.2% (inactive)
90 | O=c1cc(CCl)nc2scc(-c3ccccc3)n12 | -18.4% (inactive)
91 | CN(C)C(=O)c1nc2ccc(Cl)cn2c1CNCc1cccc(OC(F)(F)F)c1 | -1.45% (inactive)
92 | CCOc1ccc(NC(=O)c2cc(C)nc3ccccc23)cc1 | -4.96% (inactive)
93 | CCOC(=O)C1CCCN(C(=O)COc2ccc(N(C)S(=O)(=O)c3ccc(C)cc3)cc2)C1 (stereo unspecified) | -9.64% (inactive)
94 | CCCC/S(C)=N/S(=O)(=O)c1ccc(C)cc1 (stereo unspecified) | 4.25% (inactive)
95 | O=C(O)CSc1nnc(-c2ccc3c(c2)OCO3)n1-c1ccccc1 | -2.66% (inactive)
96 | CCC(CC)C(=O)N1CC(=O)Nc2ccc(Br)cc2C1c1ccccc1 (stereo unspecified) | -3.97% (inactive)
